Screens as filed in PubChem BioAssay.
Compounds with a hit are over-represented: about 6.8% of the library has one in this group of screens.
C diff growth: C. difficile growth inhibitors, primary screen, HTS; Clostridium difficile clinical isolate growth, OD600, 24 h; stronger effect = lower value; growth activity, negative = inhibition, % at 16 µg/mL (by protocol); 86,000 tested, 0.25% active;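 active means mean growth activity at or below -80% and every replicate also at or below -80%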;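 further: 0% = DMSO wells and -100% = levofloxacin 16 µg/mL wells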
T cruzi growth: T. cruzi intracellular proliferation inhibitors, primary screen, cell-based, beta-gal Tulahuen parasites, NIH3T3 host, luminescence. T. cruzi beta-gal in NIH3T3, GalScreen luminescence, 90 h. inhibition, % at 8.34 µM. 77,000 tested, 5.9% active. AID 624255, 2012;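 active means mean inhibition above about 93%, with at least 55% of replicates each passing it, limit read from the data, passing the limit was not always enough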
Pf Dd2 growth: P. falciparum Dd2 growth inhibitors, primary screen, SYBR Green fluorescence, single dose replicates | 72 h; stronger effect = lower value | activity change, % at 10 µM | 94,000 tested, 2.3% active | AID 1159554, 2015; in the data active means activity change below about -80%
The depositor's hits bear a star; / = not tested or not shown; ! = repeats disagree.

SMILES | C diff growth | T cruzi growth | Pf Dd2 growth
C[C@@H]1CCCCO[C@@H](CN(C)C(=O)c2ccccc2)[C@@H](C)CN([C@@H](C)CO)C(=O)c2cc(NC(=O)NC3CCCCC3)ccc2O1 | 7.6 | -15.3 | -48.4
COc1ccc2c3c([nH]c2c1)[C@H](CO)N(Cc1ccccc1Cl)CC31CCN(C(C)=O)CC1 | 8.0 | / | -89.2*
N#Cc1ccc(-c2ccc(C3[C@@H]4CN(C(=O)C5CCCC5)C[C@H]3N4)cc2)cc1 (stereo partly drawn) | 2.5 | / | -80.8*
COc1ccccc1NC(=O)N[C@H]1CC[C@H](CCNS(=O)(=O)c2ccc(F)cc2)O[C@@H]1CO | 1.5 | 24.4 | -4.4
COc1cccc(NC(=O)N(C)C[C@@H]2Oc3cc(-c4ccccc4F)ccc3S(=O)(=O)N([C@H](C)CO)C[C@H]2C)c1 | -23.6 | 37.7 | -42.0
N#C[C@H]1N[C@@H](CO)[C@@H]1c1ccc(-c2ccccc2F)cc1 | 0.6 | 58.2 | 8.6
COc1cccc(S(=O)(=O)Nc2ccc3c(c2)[C@@H]2C[C@H](CC(=O)NCc4ccc(Cl)cc4)O[C@H](CO)[C@@H]2O3)c1 | / | -118.2 | -50.4
COCC(=O)N(C)C[C@H]1Oc2ncc(C#Cc3ccccc3)cc2C(=O)N([C@@H](C)CO)C[C@@H]1C | -6.3 | -76.9 | 8.4
O=C(c1ccc(F)cc1)N1C[C@@H]2N[C@H](C1)C2c1ccc(/C=C/c2ccccc2)cc1 (stereo partly drawn) | -99.2*! | / | -27.1
C[C@H](NC(=O)C[C@H]1C[C@@H]2c3cc(NC(=O)Nc4ccc(C(F)(F)F)cc4)ccc3O[C@@H]2[C@@H](CO)O1)c1ccccc1 | 7.3 | 20.0 | -16.3
COCC(=O)Nc1ccc2c(c1)C(=O)N(C)C[C@H](OC)[C@@H](C)CN(Cc1ccccn1)[C@@H](C)CO2 | / | 25.4 | -4.7
C[C@@H]1CN([C@@H](C)CO)C(=O)c2cccc(NC(=O)Nc3cccc4ccccc34)c2O[C@H]1CN(C)C(=O)NC1CCCCC1 | / | 45.3 | -89.2*
COc1ccc(NC(=O)N(C)C[C@@H]2OCCCC[C@H](C)Oc3ccc(N(C)C)cc3C(=O)N([C@H](C)CO)C[C@H]2C)cc1 | -1.8 | 33.0 | -56.7
COc1ccc(CN2C[C@H](C)[C@H](OC)CN(C)C(=O)c3cc(NC(=O)c4nc5ccccc5s4)ccc3OC[C@@H]2C)cc1 | / | / | -83.4*
CCCN(C)C[C@H]1OCCCC[C@@H](C)Oc2ccc(NS(=O)(=O)c3ccc(Cl)cc3)cc2C(=O)N([C@@H](C)CO)C[C@H]1C | 8.7 | 33.0 | -85.9*
C[C@@H]1CCCCO[C@@H](CN(C)C(=O)C2CCCCC2)[C@@H](C)CN([C@H](C)CO)C(=O)c2cc(NS(=O)(=O)c3ccc(Cl)cc3)ccc2O1 | 5.7 | 59.4 | -5.2
C[C@@H]1CN([C@@H](C)CO)C(=O)c2cc(C#CC3CC3)cnc2O[C@@H]1CN(C)C(=O)C1CCCCC1 | / | 36.0 | -19.1
CO[C@H]1CN(C)C(=O)c2cc(NC(=O)CC(F)(F)F)ccc2OC[C@@H](C)NC[C@H]1C | -0.8 | / | 14.6
C[C@@H]1CN([C@H](C)CO)S(=O)(=O)c2ccc(C#Cc3ccccc3)cc2O[C@H]1CN(C)C(=O)CN(C)C | 6.6 | 80.5 | -72.6
N#C[C@@H]1[C@H](c2ccc(C#Cc3ccccc3F)cc2)[C@H](CO)N1C(=O)C1CCCC1 | -2.5 | / | -88.2*
C[C@@H]1CCCCO[C@@H](CN(C)C(=O)C2CCCCC2)[C@@H](C)CN([C@@H](C)CO)C(=O)c2cc(NS(=O)(=O)c3ccc(F)cc3)ccc2O1 | -2.4 | 70.4 | -37.4
C[C@@H]1CN([C@H](C)CO)C(=O)c2cc(NS(=O)(=O)c3ccc(F)cc3)ccc2O[C@H]1CN(C)S(=O)(=O)c1ccc(Cl)cc1 | -5.9 | 30.0 | -12.4
CNC(=O)C[C@H]1CC[C@H]2[C@@H](COc3ccc(NC(=O)NC4CCCC4)cc3C(=O)N2C)O1 | -5.0 | 16.9 | 5.0
CCOC(=O)N(C)C[C@@H]1OCc2ccccc2-c2c(n(C)c3ccccc23)C(=O)N([C@@H](C)CO)C[C@@H]1C | / | -25.8 | 13.0
C[C@H](CO)N1C[C@H](C)[C@@H](CN(C)C(=O)NC2CCCCC2)Oc2ncc(/C=C/c3ccccc3)cc2C1=O | 6.0 | / | -83.7*
SMILES | C diff growth | T cruzi growth | Pf Dd2 growth
C[C@H](NC(=O)C[C@H]1C[C@H]2c3cc(NC(=O)NC4CCCCC4)ccc3O[C@H]2[C@H](CO)O1)c1ccccc1 | / | 14.2 | -4.6
C[C@H]1CN([C@@H](C)CO)C(=O)c2cc(C#Cc3ccccc3F)cnc2O[C@@H]1CN(C)C | 7.2 | 45.4 | -19.8
CO[C@@H]1CN(C)C(=O)c2ccc(NC(=O)Nc3c(C)noc3C)cc2OC[C@H](C)NC[C@H]1C | / | 28.5 | 5.0
COc1ccc2c3c([nH]c2c1)[C@@H](CO)N(C(=O)Nc1ccc(F)cc1)CC31CCN(Cc2cc(-c3ccccc3)on2)CC1 | 10.1 | / | -82.7*
C[C@H]1CN([C@@H](C)CO)C(=O)Cc2cc(NC(=O)Nc3ccccc3)ccc2O[C@H]1CN(C)C(=O)Nc1cccc2ccccc12 | -1.3 | -1.8 | -5.8
O=C(O)C[C@@H]1C[C@@H]2c3cc(NS(=O)(=O)c4ccccc4)ccc3O[C@@H]2[C@H](CO)O1 | 0.3 | / | -93.5*
CO[C@H]1CN(C)C(=O)c2ccc(NC(C)=O)cc2OC[C@H](C)N(CCc2ccccc2)C[C@H]1C | / | -2.3 | -32.1
COc1cccc(NC(=O)N(C)C[C@H]2Oc3cc(C#Cc4ccncc4)ccc3S(=O)(=O)N([C@H](C)CO)C[C@H]2C)c1 | -1.9 | 56.3 | -46.7
COc1ccc2c3c([nH]c2c1)[C@@H](CO)N(Cc1ccccc1F)CC31CN(C(=O)C2CCC2)C1 | 12.0 | / | -92.4*
O=C(Nc1ccc(F)cc1)N1CCCCN2[C@H](C1)[C@@H](c1ccc(-c3cccc(F)c3)cc1)[C@@H]2CO | 49.9 | 56.1 | 10.6
CCC(=O)N(C)C[C@@H]1Oc2cc(C#CC3CCCC3)ccc2S(=O)(=O)N([C@@H](C)CO)C[C@H]1C | -25.0 | 81.9 | -62.5
C[C@@H]1CCCCO[C@H](CN(C)Cc2ccc3c(c2)OCO3)[C@@H](C)CN([C@H](C)CO)C(=O)c2cc(NC(=O)C3CCCCC3)ccc2O1 | 1.1 | -11.0 | -0.1
C/C=C/c1ccc2c(c1)O[C@@H](CN(C)Cc1ccccc1)[C@@H](C)CN([C@H](C)CO)S2(=O)=O | 2.0 | 99.8 | -21.8
COc1cccc(NC(=O)N(C)C[C@H]2Oc3cc(/C=C/c4ccccc4)ccc3S(=O)(=O)N([C@H](C)CO)C[C@H]2C)c1 | -7.7 | / | -77.6
COc1ccc2c3c([nH]c2c1)[C@H](CO)N(C(=O)Nc1ccc(F)cc1)CC31CCN(C(=O)Nc2ccc3c(c2)OCO3)CC1 | -15.7 | / | -85.6*
CCCC(=O)N1CCC2(CC1)CN(Cc1cccnc1)[C@@H](CO)c1[nH]c3cc(OC)ccc3c12 | 44.7 | / | -89.5*
